39 compounds from ChEMBL document CHEMBL3988442, “University of Dundee, Small-Polar-MMV Screening Library” (2021) can be followed below.

Sequence of Chromo domain-containing protein 1 (Saccharomyces cerevisiae (strain ATCC 204508 / S288c) (Baker's yeast)) (P32657 whole entry, the tested form may be a part): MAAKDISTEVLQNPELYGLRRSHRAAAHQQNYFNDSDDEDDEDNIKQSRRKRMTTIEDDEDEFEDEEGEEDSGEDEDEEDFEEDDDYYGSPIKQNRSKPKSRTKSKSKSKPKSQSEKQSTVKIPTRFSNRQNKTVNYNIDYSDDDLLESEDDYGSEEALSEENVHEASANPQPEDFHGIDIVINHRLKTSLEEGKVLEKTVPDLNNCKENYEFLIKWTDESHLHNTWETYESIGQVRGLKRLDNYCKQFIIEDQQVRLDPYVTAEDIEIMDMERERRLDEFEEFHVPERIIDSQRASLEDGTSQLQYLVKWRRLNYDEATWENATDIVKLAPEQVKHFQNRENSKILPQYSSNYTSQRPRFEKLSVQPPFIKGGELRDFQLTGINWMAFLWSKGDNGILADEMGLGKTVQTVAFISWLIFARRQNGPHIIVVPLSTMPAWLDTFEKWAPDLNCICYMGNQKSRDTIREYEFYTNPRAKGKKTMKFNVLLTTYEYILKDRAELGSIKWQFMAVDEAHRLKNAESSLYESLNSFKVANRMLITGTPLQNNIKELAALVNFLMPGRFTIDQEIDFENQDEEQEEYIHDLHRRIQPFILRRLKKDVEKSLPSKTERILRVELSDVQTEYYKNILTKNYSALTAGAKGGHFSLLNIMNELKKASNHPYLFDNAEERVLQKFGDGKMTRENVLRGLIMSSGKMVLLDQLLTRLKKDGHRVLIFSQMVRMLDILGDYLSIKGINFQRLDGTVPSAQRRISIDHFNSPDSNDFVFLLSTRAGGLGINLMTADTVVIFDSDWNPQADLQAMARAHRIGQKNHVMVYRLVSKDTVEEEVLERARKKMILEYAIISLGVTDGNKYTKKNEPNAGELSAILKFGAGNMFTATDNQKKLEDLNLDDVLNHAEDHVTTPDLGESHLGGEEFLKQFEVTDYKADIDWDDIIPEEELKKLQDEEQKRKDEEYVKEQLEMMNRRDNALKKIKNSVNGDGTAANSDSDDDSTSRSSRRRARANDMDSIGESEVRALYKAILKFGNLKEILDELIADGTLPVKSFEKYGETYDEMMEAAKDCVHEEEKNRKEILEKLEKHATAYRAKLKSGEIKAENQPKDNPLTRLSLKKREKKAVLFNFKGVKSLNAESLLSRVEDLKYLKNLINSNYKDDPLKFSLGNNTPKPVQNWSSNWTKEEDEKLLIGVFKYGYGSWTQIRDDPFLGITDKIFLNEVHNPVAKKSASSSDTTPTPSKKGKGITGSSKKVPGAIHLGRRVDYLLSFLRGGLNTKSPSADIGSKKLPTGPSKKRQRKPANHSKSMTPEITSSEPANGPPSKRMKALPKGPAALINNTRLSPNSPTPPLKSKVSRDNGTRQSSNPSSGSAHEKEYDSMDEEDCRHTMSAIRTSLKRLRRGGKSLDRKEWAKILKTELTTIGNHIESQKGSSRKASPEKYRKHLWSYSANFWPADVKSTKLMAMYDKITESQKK

The first assay has as its target T1, Tyrosyl-tRNA synthetase, putative (Trypanosoma cruzi (strain CL Brener)) (UniProt Q4DSP6).
T1 sequence (whole entry): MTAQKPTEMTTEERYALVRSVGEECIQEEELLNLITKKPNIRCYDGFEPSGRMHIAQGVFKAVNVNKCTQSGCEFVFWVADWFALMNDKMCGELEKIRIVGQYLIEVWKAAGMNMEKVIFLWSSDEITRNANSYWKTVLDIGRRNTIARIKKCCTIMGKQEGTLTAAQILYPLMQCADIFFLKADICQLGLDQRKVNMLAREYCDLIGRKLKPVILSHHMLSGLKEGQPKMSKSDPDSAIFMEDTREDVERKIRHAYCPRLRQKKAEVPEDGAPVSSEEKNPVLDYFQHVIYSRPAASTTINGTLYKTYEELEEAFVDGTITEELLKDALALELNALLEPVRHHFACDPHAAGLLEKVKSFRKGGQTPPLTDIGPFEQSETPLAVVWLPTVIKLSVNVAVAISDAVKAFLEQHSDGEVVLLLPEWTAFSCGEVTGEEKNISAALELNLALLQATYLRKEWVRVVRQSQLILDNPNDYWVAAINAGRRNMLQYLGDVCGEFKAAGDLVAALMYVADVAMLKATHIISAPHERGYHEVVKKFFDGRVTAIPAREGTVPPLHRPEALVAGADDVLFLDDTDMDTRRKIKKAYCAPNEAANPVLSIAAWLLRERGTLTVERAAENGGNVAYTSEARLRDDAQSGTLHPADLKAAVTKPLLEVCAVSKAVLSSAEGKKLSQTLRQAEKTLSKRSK
Description: Trypanosoma cruzi tyrosyl tRNA synthetase (TcYRS) SOP. The assay is classed as functional. Details: scale not given: direction of the effect not stated beside the values. The following applies: 30 µM.
As for `c1ccc(OCCN2CCCC(c3noc(C4CC4)n3)C2)cc1` (stereo not drawn), the Percent Effect worked out at 1.24%. For `Cn1ccc(C(=O)N2CCN(CCc3ccccc3)CC2)cc1=O`, the Percent Effect was found to be 17.7%. In the case of `CN(Cc1cccs1)C(=O)CN1CCCC1Cn1cncn1` (stereo not drawn), the Percent Effect was 13.6%.

On to `CNC(=O)C1(CCCc2ccncc2)CCCN1` (stereo not drawn), for which the Percent Effect turned out to be 22.1%. With `c1cn(Cc2nnc(C3CCN(C4CCOCC4)CC3)n2C2CC2)cn1`, the Percent Effect amounted to 3.7%. The same measure, in the same setting: with `COC(=O)CCc1c(C)nc2cc(O)nn2c1C` the figure was 21.9%; with `CCN(CC1CCCO1)C(=O)Nc1cc(OC)c(OC)cc1C` (stereo not drawn), 21.5%; with `Cc1noc(C(C)C)c1C(=O)NCC(c1ccsc1)N(C)C` (stereo not drawn), 11.4%.

Turning to `O=C(Cc1ccccn1)N1C[C@@H]2CC[C@H](C1)N(Cc1ccccc1)C2=O`, the Percent Effect turned out to be 4.88%. On the same count and under the same terms, with `COCCn1cc(C(=O)N2CCCC2c2cc(C)no2)ccc1=O` (stereo not drawn) the figure was 12.2%; with `CC(C)c1noc(CCCC(=O)N2CCC(Cc3cccnc3)CC2)n1`, -3.8%; with `Cc1nn(-c2ccccc2)c2c1C(c1ccc(C(=O)O)cc1)CC(=O)N2` (stereo not drawn), 6.17%.

Turning to `CC(OCC1CC1)C(=O)N1CCCN(c2ncccc2C#N)CC1` (stereo not drawn), the Percent Effect was -8.64%. Still for that read-out and setting: with `CCN(Cc1ccc2c(c1)OCCO2)S(=O)(=O)N(C)C(C)C` the figure was 14.6%; with `CC(C)N(C)C(=O)C1=NOC2(CCN(C(=O)c3ccncc3)C2)C1` (stereo not drawn), 6.17%. On the same count and under the same terms, as for `CN1CCCC1c1cccc(Cc2ccccc2F)n1` (stereo not drawn), the figure is 11.7%. On the same count and under the same terms, with `Cc1cc(CNc2ccc(C(=O)N3CCCC(C)C3)cc2C)no1` (stereo not drawn) the figure was 14.6%; with `Cn1nc(C#N)c2c1CN(C(=O)c1cccnc1)CCC2`, -6.41%; with `CCOCCCNC(=O)c1nn(CC)cc1Cl`, 12.8%.

The next assay addresses Chromo domain-containing protein 1 (Saccharomyces cerevisiae (strain ATCC 204508 / S288c) (Baker's yeast)) (UniProt P32657). Description: ScCHD-1 Enzyme Inhibition Assay. The assay is classed as functional. Details: scale not given: in the data most compounds retested in dose-response had high values. The following applies: 30 µM.
Consider `CC(=O)N1CCCN(Cc2csc(-c3ncccn3)n2)CC1`, for which the Percent Effect was -3.23%. The same measure, in the same setting: as for `O=C(NCCc1ccn(-c2ccccc2)n1)N1CCC1`, the figure is -20.8%. Still for that read-out and setting: as for `O=C(NC1CC1)[C@H]1C[C@@H]2CCN(CCc3ccccc3)C[C@H]2O1`, the figure is -2.58%; as for `CC1c2ncc(CN3CCN(C)CC3)n2CCN1CC1CC1` (stereo not drawn), -8.05%. Take `O=S(=O)(c1cccs1)N1CC[C@H](O)[C@@H]1Cc1ccncc1`: the Percent Effect was -1.7%. On the same count and under the same terms, with `COCc1nc2cc(NCc3ccncc3)ccc2o1` the figure was 2.52%. The same measure, in the same setting: with `CCn1cc(CN(C)C(=O)c2cccc(CCC(C)(C)O)c2)cn1` the figure was -6.76%; with `COCCCNC(=O)CCn1nc(C)c2ccccc21`, -8.28%. Consider `CCc1nc(CN2CCCC(NCc3ccc(C(N)=O)cc3)C2)no1` (stereo not drawn), for which the Percent Effect is -2.88%.

`CCS(=O)(=O)N1CCO[C@H]2[C@H](OCCCn3cccn3)CC[C@@H]21`: the Percent Effect is -1.55%. In the case of `Cc1nccn1C1CCCN(C(=O)c2ccc3c(c2)COC3)C1` (stereo not drawn), the Percent Effect was -0.0787%. Same read-out and setting: as for `Cc1cc(C)n(-c2ccc(CNCc3ccc(OC(C)C)cc3)cn2)n1`, the figure is -10.2%. Take `CCc1nc(C2CCCN2Cc2nc3ccccc3o2)no1` (stereo not drawn): the Percent Effect was determined as 2.53%.

`CC(C)N1CCC(Cc2cc(-c3ccccc3C(=O)O)ncn2)CC1`: the Percent Effect is -7.12%.

Regarding `CC(=O)c1cccc(OCCCC(=O)NCC2CCCN2C)c1` (stereo not drawn), the Percent Effect was -9.7%. Still for that read-out and setting: with `CN1C(=O)C[C@@H]2[C@@H]1CCN2C(=O)c1ccc[nH]1` the figure was 0.233%; with `Cc1cc(C)n(-c2cncc(N3CCN(C(=O)C(C)(C)C)CC3)n2)n1`, -3.42%. As to `C1CCCN(c2nc(C3CC3)ns2)CC1`, the Percent Effect was -3.08%.

As for `Cn1cnnc1S(=O)(=O)C1CCN(S(=O)(=O)C2CC2)CC1`, the Percent Effect was -1.03%. For the compound `O=C(O)c1ccc(S(=O)(=O)Nc2ccc(Cl)c(F)c2)c(F)c1`, the Percent Effect is -4.26%. Consider `c1ccc(OCCN2CCCC(c3noc(C4CC4)n3)C2)cc1` (stereo not drawn), for which the Percent Effect was -2.68%.

For the compound `Cn1ccc(C(=O)N2CCN(CCc3ccccc3)CC2)cc1=O`, the Percent Effect is -7.93%. The same measure, in the same setting: as for `CN(Cc1cccs1)C(=O)CN1CCCC1Cn1cncn1` (stereo not drawn), the figure is -2.25%. Same read-out and setting: with `CNC(=O)C1(CCCc2ccncc2)CCCN1` (stereo not drawn) the figure was -10.5%; with `c1cn(Cc2nnc(C3CCN(C4CCOCC4)CC3)n2C2CC2)cn1`, -5.45%. Same read-out and setting: as for `COC(=O)CCc1c(C)nc2cc(O)nn2c1C`, the figure is -9.77%; as for `CCN(CC1CCCO1)C(=O)Nc1cc(OC)c(OC)cc1C` (stereo not drawn), -9.07%; as for `Cc1noc(C(C)C)c1C(=O)NCC(c1ccsc1)N(C)C` (stereo not drawn), -5.47%. `O=C(Cc1ccccn1)N1C[C@@H]2CC[C@H](C1)N(Cc1ccccc1)C2=O`: the Percent Effect was -2.65%.

As for `COCCn1cc(C(=O)N2CCCC2c2cc(C)no2)ccc1=O` (stereo not drawn), the Percent Effect is -3.51%. As to `CC(C)c1noc(CCCC(=O)N2CCC(Cc3cccnc3)CC2)n1`, the Percent Effect is -3.44%. On to `Cc1nn(-c2ccccc2)c2c1C(c1ccc(C(=O)O)cc1)CC(=O)N2` (stereo not drawn), for which the Percent Effect was -14.9%. For the compound `CC(OCC1CC1)C(=O)N1CCCN(c2ncccc2C#N)CC1` (stereo not drawn), the Percent Effect was -5.69%. Consider `CCN(Cc1ccc2c(c1)OCCO2)S(=O)(=O)N(C)C(C)C`, for which the Percent Effect is -6.79%. Same read-out and setting: with `CC(C)N(C)C(=O)C1=NOC2(CCN(C(=O)c3ccncc3)C2)C1` (stereo not drawn) the figure was -0.614%; with `CN1CCCC1c1cccc(Cc2ccccc2F)n1` (stereo not drawn), 0.4%. Regarding `Cc1cc(CNc2ccc(C(=O)N3CCCC(C)C3)cc2C)no1` (stereo not drawn), the Percent Effect is -5.48%. Same read-out and setting: as for `Cn1nc(C#N)c2c1CN(C(=O)c1cccnc1)CCC2`, the figure is -0.821%. Consider `CCOCCCNC(=O)c1nn(CC)cc1Cl`, for which the Percent Effect is -10.4%.
